Hits are enriched below; roughly 4.3% of the tested compounds scored in any of these assays.
rCAG binder: molecules binding r(CAG) RNA repeats | r(CAG) RNA repeat, TO-PRO-1 dye displacement fluorescence | inhibition, % at 3 µM | 370,000 tested, 1.3% active;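 active = inhibition above the plate cutoff, the mean of all test compounds on that plate plus 3 SD, cut at about 35% in these data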;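 also: 0% = DMSO alone and 100% = 100 µM mitoxantrone as full dye displacement; higher means more dye released from RNA so lower well fluorescence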
NadD block: NadD (S. aureus) enzyme inhibition; purified NadD enzyme, colorimetric absorbance read-out; AID 602399; inhibition, % at 20 µM; 360,000 tested, 0.78% active; in the data active = inhibition above about 26%
FAS TE block: FAS thioesterase (human) inhibition. P49327. AID 602261. recombinant FAS-TE, OMFH fluorogenic substrate, fluorescence endpoint. 360,000 tested, 0.67% active. inhibition, % at 15 µM;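 active = compounds whose normalised, plate-corrected inhibition of enzyme fluorescence in the single-dose primary screen is 50% or more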;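 also: 0% = DMSO with enzyme and 100% = substrate without enzyme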
Target sequence (P49327 whole entry, looked up): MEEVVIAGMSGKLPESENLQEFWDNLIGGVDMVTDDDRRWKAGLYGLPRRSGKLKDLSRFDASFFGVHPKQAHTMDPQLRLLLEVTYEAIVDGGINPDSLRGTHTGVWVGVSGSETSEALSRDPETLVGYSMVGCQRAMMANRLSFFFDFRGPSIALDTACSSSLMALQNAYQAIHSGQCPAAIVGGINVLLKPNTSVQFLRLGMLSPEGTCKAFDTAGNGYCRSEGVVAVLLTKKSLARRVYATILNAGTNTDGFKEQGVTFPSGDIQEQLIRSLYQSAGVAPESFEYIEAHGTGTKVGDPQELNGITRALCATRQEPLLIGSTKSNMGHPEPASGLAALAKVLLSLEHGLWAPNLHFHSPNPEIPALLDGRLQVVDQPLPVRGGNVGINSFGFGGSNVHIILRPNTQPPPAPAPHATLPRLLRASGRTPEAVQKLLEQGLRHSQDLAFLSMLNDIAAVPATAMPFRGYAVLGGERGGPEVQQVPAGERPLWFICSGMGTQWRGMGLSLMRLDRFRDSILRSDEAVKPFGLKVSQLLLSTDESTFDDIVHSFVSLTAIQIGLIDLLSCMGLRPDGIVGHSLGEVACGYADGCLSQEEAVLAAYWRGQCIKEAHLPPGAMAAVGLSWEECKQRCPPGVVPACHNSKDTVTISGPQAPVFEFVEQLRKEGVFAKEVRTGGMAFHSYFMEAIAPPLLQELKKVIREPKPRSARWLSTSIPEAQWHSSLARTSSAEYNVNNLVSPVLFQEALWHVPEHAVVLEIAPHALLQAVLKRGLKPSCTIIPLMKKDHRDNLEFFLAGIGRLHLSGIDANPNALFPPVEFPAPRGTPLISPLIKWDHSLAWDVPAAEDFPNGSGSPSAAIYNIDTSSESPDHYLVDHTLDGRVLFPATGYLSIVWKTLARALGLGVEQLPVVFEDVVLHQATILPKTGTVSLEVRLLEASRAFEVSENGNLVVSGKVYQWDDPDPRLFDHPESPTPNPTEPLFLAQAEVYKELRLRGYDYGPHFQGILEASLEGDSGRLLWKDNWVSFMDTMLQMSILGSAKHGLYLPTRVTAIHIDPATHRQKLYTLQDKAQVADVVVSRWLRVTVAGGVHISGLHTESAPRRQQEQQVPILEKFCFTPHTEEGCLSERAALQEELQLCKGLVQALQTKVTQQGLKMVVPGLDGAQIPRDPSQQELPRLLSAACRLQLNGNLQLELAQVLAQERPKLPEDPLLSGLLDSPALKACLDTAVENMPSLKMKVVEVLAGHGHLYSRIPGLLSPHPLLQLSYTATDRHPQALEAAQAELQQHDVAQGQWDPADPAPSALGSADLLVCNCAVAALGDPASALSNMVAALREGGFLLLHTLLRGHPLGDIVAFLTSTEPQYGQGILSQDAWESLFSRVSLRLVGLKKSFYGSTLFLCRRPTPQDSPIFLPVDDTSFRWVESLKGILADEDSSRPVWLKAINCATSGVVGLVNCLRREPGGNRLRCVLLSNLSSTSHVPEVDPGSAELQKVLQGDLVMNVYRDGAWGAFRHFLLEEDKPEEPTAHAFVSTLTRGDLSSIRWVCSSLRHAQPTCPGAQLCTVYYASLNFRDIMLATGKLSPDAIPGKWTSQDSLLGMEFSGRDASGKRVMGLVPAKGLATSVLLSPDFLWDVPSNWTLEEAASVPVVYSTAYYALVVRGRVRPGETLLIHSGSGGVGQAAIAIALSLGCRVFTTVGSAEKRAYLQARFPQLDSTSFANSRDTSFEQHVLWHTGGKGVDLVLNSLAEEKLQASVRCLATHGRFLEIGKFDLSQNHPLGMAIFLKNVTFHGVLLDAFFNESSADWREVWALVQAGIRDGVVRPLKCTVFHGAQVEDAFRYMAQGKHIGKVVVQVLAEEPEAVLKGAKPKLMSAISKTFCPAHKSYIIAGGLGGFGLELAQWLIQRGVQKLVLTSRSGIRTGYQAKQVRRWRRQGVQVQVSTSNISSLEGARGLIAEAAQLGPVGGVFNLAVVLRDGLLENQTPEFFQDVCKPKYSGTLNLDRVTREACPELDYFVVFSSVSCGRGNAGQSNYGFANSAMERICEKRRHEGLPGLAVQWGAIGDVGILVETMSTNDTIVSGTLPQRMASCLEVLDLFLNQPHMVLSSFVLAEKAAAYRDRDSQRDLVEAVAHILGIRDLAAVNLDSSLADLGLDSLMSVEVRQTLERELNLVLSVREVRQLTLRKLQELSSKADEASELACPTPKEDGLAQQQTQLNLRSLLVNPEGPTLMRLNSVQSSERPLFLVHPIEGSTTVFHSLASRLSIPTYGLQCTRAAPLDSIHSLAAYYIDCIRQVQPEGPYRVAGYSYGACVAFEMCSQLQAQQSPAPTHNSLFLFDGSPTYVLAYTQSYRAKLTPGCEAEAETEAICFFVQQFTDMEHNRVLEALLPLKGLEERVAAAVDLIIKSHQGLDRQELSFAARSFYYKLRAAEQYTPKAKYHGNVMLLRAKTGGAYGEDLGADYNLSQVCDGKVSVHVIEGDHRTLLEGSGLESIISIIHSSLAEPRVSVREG
NR3A LBD binder: modulates the human NR3A ligand-binding domain. NR3A LBD differential scanning fluorimetry, Tm shift; 0% = protein alone, 100% = glycine-bound protein. Tm shift relative to glycine control, % at 25 µM. 340,000 tested, 2.5% active. AID 1259313;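 active = melting temperature shift of at least 10% of the positive control shift, at one fixed dose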
An asterisk follows results filed as active; . = no result shown.

SMILES | rCAG binder | NadD block | FAS TE block | NR3A LBD binder
O=C(Cc1ccc(Cl)cc1)Nc1ccc(S(=O)(=O)N2CCOCC2)cc1 | 4 | 1 | -2 | -2
Cn1c(C(=O)Nc2ccccc2)cc2sccc21 | 4 | 2 | 4 | 22*
Cc1ccc(-c2nc(SCC(=O)Nc3cc(S(=O)(=O)N4CCCCC4)ccc3Cl)n[nH]2)cc1 | 17 | 21 | -55 | 12*
Cc1[nH]c2ccccc2c1C(=O)C(=O)N1CCOCC1 | -3 | 2 | -5 | -1
COc1ccccc1Oc1cc(-n2nc(C)cc2C)ncn1 | -6 | -9 | 2 | 10*
O=C(Nc1ccc(C(F)(F)F)cc1)C1(c2ccccc2)CC1 | -8 | -5 | 21 | -2
COCCCN1C(=O)[C@H](CC(=O)N2CCC(c3ccccc3)CC2)[C@]2(C(=O)OC)CCCCC=C12 | 2 | . | . | .
Cc1ccc(O)c(NC(=O)c2cc(-c3ccc(F)cc3)on2)c1 | -1 | -2 | -3 | 217*
Cc1ccc(S(=O)(=O)n2ccc3c(OCCOCCSCC(NC(=O)OC(C)(C)C)C(=O)O)cccc32)cc1 (centres undefined) | 48* | -3 | -6 | -5
COc1ccc(NC(=O)C(CCCCNC(=O)OC(C)(C)C)NC(=O)OCc2ccccc2)cc1 (centres undefined) | 0 | 10 | -6 | 0
COCCN1CCCc2nc(-c3ccc(F)cc3)ccc21 | 7 | . | . | .
CCN(c1ccccc1)S(=O)(=O)c1ccc(Cl)c(NC(=O)COC(=O)c2ccc(O)cc2)c1 | 15 | -5 | 1 | 16*
CC(=O)Nc1ccc(S(=O)(=O)N(C)CCOCc2ccccc2)cc1 | -5 | -5 | 3 | 16*
COC(=O)[C@@]12CCCCC3=C1N(CCC3)C(=O)[C@H]2CC(=O)N1CCSCC1 | 3 | . | . | .
C[C@H]1C(c2ccccc2F)O[C@]2(C[C@H](O)c3c(ccc4ccccc34)O2)C[C@@H]1O (some centres undefined) | 4 | . | . | .
CN1CC=C(c2ccccc2)N(c2ccccc2)C1=O | 3 | . | . | .
O=S(=O)(c1ccc2nc(-c3ccccc3)[nH]c2c1)N1CCN(c2ccc(Cl)cc2)CC1 | 14 | 27 | 5 | 13*
CN(C(=O)c1ccncc1)c1ccccc1 | 1 | -9 | -9 | 11*
Cc1cccc(N2C(=O)C3C4CC(=O)C(c5ccccc54)C3C2=O)c1C (centres undefined) | 0 | -5 | -3 | 11*
CCOC(=O)c1cnn(CCOC(=O)c2ccc(OC)cc2)c1NC(=O)c1ccc(OC)cc1 | 0 | -3 | 5 | 16*
Cc1[nH]n(-c2ccccc2)c(=O)c1C=Nc1ccc2[nH]c(=O)[nH]c2c1 | -1 | 3 | -8 | 33*
CCc1ccc(O)c(-c2cc(C(=O)Nc3cccnc3)[nH]n2)c1 | 8 | -3 | -2 | 20*
CC1CCc2sc(NC(=S)NC(=O)c3ccccc3)c(C#N)c2C1 (centres undefined) | 11 | 16 | -3 | 22*
COCCN1C(=O)C2=C(C1=O)C1N(C)c3ccccc3[C@@]13C[C@@H](CO)N(C(C)=O)C3=N2 (some centres undefined) | 2 | . | . | .
COC(=O)C1=C(C)N(Cc2ccccc2C(F)(F)F)C(=NCc2ccc(OC)cc2)NC1c1ccc(Cl)cc1 (centres undefined) | 8 | . | . | .
SMILES | rCAG binder | NadD block | FAS TE block | NR3A LBD binder
COc1ccc(S[C@]2(C(=O)N3CCCC3)CC(=O)N(C(=O)C3CC3)[C@@H]2c2ccc(OC)cc2)cc1 | 8 | . | . | .
N#CCOC(=O)[C@H](Cc1c[nH]c2ccccc12)NS(=O)(=O)c1ccc(Cl)cc1 | 13 | -2 | 6 | 29*
CCOC(=O)[C@@]12CCCC=C1N(CCc1ccc(Cl)cc1)C(=O)[C@H]2CC(=O)N1CCSCC1 | 8 | . | . | .
COC(=O)C1=C(C)N(C)C(=NCC2CC2)NC1c1ccccc1C(F)(F)F (centres undefined) | 2 | . | . | .
COc1ccc(C(=O)Nc2ccc(-c3ccc(NC(=O)c4ccc(OC)cc4)c(OC)c3)cc2OC)cc1 | 4 | 4 | 10 | 28*
O=C(Nc1ccccc1)OCCCCCOC(=O)Nc1ccccc1 | -4 | -12 | -7 | 46*
Cc1cccc(CN2CCN(C3CN(Cc4cn(Cc5ccc(C(F)(F)F)cc5)nn4)S(=O)(=O)C3)CC2)c1 (centres undefined) | -2 | . | . | .
Cc1cc(NS(=O)(=O)c2ccc(NC(=O)CSc3nnc(-c4ccccn4)n3Cc3ccco3)cc2)nc(C)n1 | 22 | . | . | .
Cc1cc(NC(=O)c2ccc(C(C)(C)C)cc2)no1 | -4 | -2 | 2 | -1
O=C(Nc1ccc([N+](=O)[O-])cc1)Nc1ccc(Cl)cc1F | 1 | -3 | 2 | 22*
Nc1cc2c(cc1Cl)-c1ccc(Cl)cc1C2 | 5 | 4 | 20 | 30*
O=C(Cn1c(O)c(/C=C2\C=Nc3ccccc32)sc1=O)Nc1ccc2c(c1)OCO2 | 6 | 6 | -2 | 11*
O=C(NC(=S)Nc1ccc([N+](=O)[O-])cc1)c1ccco1 | 3 | 2 | -4 | .
Cc1ccccc1N=Nc1ccc(O)c2ncccc12 | 7 | 33* | 7 | -5
CCCN1CCS(=O)(=O)N(Cc2cn(Cc3ccc(C)cc3)nn2)C(C(=O)OC)C1 (centres undefined) | 2 | . | . | .
COC(=O)[C@]12C[C@H](CC(=O)NCCc3ccccc3OC)C(=O)N(Cc3ccccc3)C1=C[C@H](C(C)(C)C)O[C@@H]2C | 1 | . | . | .
COC(CNC(=O)c1ccc2nc(-c3cccs3)c(-c3cccs3)nc2c1)OC | 0 | -11 | 8 | 16*
O=C(Nc1ccc(F)cc1)OC1CC2CC1[C@H]1CCCCN1C2 (some centres undefined) | 8 | . | . | .
O=C(O)c1cccc(-c2ccc(/C=c3/sc4nc5ccccc5n4c3=O)o2)c1 | 28 | 6 | 11 | 4
COc1ccc(NC(=O)c2ccccc2)c([N+](=O)[O-])c1 | 1 | -2 | 2 | 1
O=C1[C@H]2[C@@H](c3ccc(F)cc3)N3C(=O)N(c4ccc(Br)cc4)C(=O)[C@@]3(Cc3ccc(Cl)cc3)[C@H]2C(=O)N1C1CCCCC1 | 17 | 18 | 94* | 10
O=C(NCc1cccs1)C1CCN(S(=O)(=O)c2cccc3ccccc23)CC1 | 4 | . | . | .
COc1ccc(C(=O)NC(=S)Nc2cccc(NC(=O)c3ccco3)c2)cc1[N+](=O)[O-] | 6 | 10 | -4 | 12*
COc1ccccc1NC(=O)OCCCN1CCC2(CCC(C)CC2)C1=O (centres undefined) | 0 | . | . | .
COC(=O)C12CCCN1C1C(=O)N(Cc3ccc(C(N)=O)cc3)CC1C2 (centres undefined) | 5 | . | . | .
SMILES | rCAG binder | NadD block | FAS TE block | NR3A LBD binder
COc1cccc(C(=O)N/N=C/c2ccc(Oc3ccc([N+](=O)[O-])cn3)c(OC)c2)c1 | 5 | 13 | 18 | -2
C=CCSc1nc(Oc2ccccc2)c2sccc2n1 | -1 | 7 | 25 | 15*
N#CCCn1cc(C(=O)Nc2ccc([N+](=O)[O-])cc2)c(-c2cc3ccccc3o2)n1 | 21 | -13 | 6 | 14*
COc1ccc(C2Nc3ccccc3C(=O)N2c2ccccc2)cc1CSc1ccccn1 (centres undefined) | 2 | 3 | 24 | 18*
CN(Cc1c(C(=O)N/N=C/c2cccc(O)c2)nnn1-c1nonc1N)c1ccccc1 | . | 8 | 8 | 31*
COc1ccccc1C(=O)NCCC(=O)N1CCCCC1 | -4 | 2 | -4 | -1
COC(=O)C1=C(C)N(Cc2ccc(C(F)(F)F)cc2)C(=NCc2ccc3c(c2)OCO3)NC1c1ccccc1 (centres undefined) | 12 | . | . | .
O=C(Nc1ccc(F)cc1)Nc1ccc(S(=O)(=O)N2CCCC2)cc1 | 8 | -4 | 13 | 28*
COc1cc(/C=N/NC(=O)COc2cccc(F)c2)ccc1OS(=O)(=O)c1ccc(C)cc1 | 6 | -4 | 27 | 6
Oc1c(Cl)cc(Cl)cc1/C=N/c1nc(-c2ccc(Cl)cc2)cs1 | . | 25* | 11 | 9

Assay outcomes: PubChem, several laboratories
